Results published in PubChem BioAssay (EPA / NIEHS).
Results filed as inconclusive are left out. Active and inactive are the calls of the source. How the source made its calls, unless noted: active means hit-call score of the fitted dose curve at least 0.9, where 1 is the maximum; inconclusive means response in the unintended direction; inactive means score below 0.9.

Assays:
[1] = ATG_TAL_CIS: Attagene CIS-FACTORIAL HepG2 Assay for human TAL Basal Promoter (AID 2282966; active means hit-call score of the fitted dose curve at least 0.9, where 1 is the maximum; inactive means score below 0.9;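 further: background control endpoint measuring basal TAL promoter reporter mRNA not a specific factor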); settings: HepG2 Attagene cis-factorial TAL promoter reporter; actives raise or lower the signal
Summary of the method: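 HepG2 cells transiently transfected with multiplexed cis-promoter reporter units, dosed 24 h. Reporter mRNA quantified by RT-PCR, 6-FAM labelling, HpaI digestion and capillary electrophoresis; TAL basal promoter serves as background control, fitted bidirectionally versus DMSO.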

[2] = ATG_TGFb_CIS: Attagene CIS-FACTORIAL HepG2 Assay for human Transforming Growth Factor (TGF) (AID 2282967; active means hit-call score of the fitted dose curve at least 0.9, where 1 is the maximum; inactive means score below 0.9); settings: HepG2 Attagene CIS TGFb reporter, mRNA transcription; actives raise or lower the signal
Summary of the method: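 After a 24-hour incubation with compound, transfected HepG2 cells were lysed for RNA; reporter cDNA was amplified, fluorescently end-labeled and separated by CE. DMSO served as baseline for bidirectional fits.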

[3] = ATG_VDRE_CIS: Attagene CIS-FACTORIAL HepG2 Assay for human Vitamin D Receptor Element (VDRE) (AID 2282968; active means hit-call score of the fitted dose curve at least 0.9, where 1 is the maximum; inactive means score below 0.9); settings: HepG2 VDRE cis-reporter transcription, actives raise or lower the signal
Summary of the method: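 RT-PCR/CE readout of reporter mRNA; HepG2, transient transfection, 24 h dosing; DMSO baseline; bidirectional analysis.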

[4] = biological target: Nuclear receptor subfamily 1 group I member 3 (Homo sapiens) (UniProt Q14994); assay: ATG_CAR_TRANS: Attagene TRANS-FACTORIAL HepG2 Assay for human Constitutive Androstane Receptor (CAR) (AID 2282969); settings: HepG2 Attagene TRANS-FACTORIAL CAR reporter;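 further: activators raise reporter mRNA above DMSO so AC50 marks induction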
Summary of the method: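 HepG2 cells transiently transfected with multiplexed GAL4-UAS reporter units expressing chimeric NR-Gal4 proteins; compound exposure 24 h. Reporter mRNA measured by RT-PCR, 6-FAM labelling, HpaI digestion and capillary electrophoresis; gain-of-signal fitted against DMSO baseline.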

[5] = ATG_M_19_TRANS: Attagene TRANS-FACTORIAL HepG2 Assay for M19 Transcription Factor (Internal Marker) (AID 2282974); settings: HepG2 Attagene TRANS-FACTORIAL M19 internal marker reporter
Summary of the method: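 Transfected HepG2 (GAL4-UAS MRTUs), 24 h compound, TriZol RNA, DNase-treated RT, reporter PCR, FAM label, HpaI digest, CE fluorescence; gain vs DMSO.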

[6] = ATG_GAL4_TRANS: Attagene TRANS-FACTORIAL HepG2 Assay for GAL4 (Internal Marker) (AID 2282976); settings: HepG2 Attagene TRANS GAL4 internal marker reporter
Summary of the method: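 Background-control readout: GAL4-UAS reporter transcript in transiently transfected HepG2 cells after 24 h compound exposure. Measured by RT-PCR, 6-FAM primer extension, HpaI digest and capillary electrophoresis; gain-of-signal fit versus DMSO.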

[7] = biological target: Glucocorticoid receptor (Homo sapiens) (UniProt P04150); assay: ATG_GR_TRANS: Attagene TRANS-FACTORIAL HepG2 Assay for human Glucocorticoid Receptor (GR) (AID 2282978); settings: HepG2 Attagene TRANS GR reporter, mRNA transcription;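 further: activators score as hits since higher reporter transcript over DMSO is fitted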
Summary of the method: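 After 24 h incubation with test chemical, transfected HepG2 cells were lysed for RNA; reporter cDNA was amplified, FAM-labelled, HpaI-digested and sized on a capillary analyser. Signal gain relative to DMSO was scored.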

[8] = biological target: Oxysterols receptor LXR-alpha (Homo sapiens) (UniProt Q13133); assay: ATG_LXRa_TRANS: Attagene TRANS-FACTORIAL HepG2 Assay for human Liver X Receptor alpha (LXRa) (AID 2282980); settings: HepG2 Attagene TRANS reporter, LXRa transactivation
Summary of the method: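 HepG2 cells transiently transfected with GAL4-UAS reporter units for chimeric NR-Gal4 proteins, exposed to chemicals for 24 h. Reporter mRNA quantified by RT-PCR and capillary electrophoresis; gain of signal fitted relative to DMSO.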

[9] = biological target: Hepatocyte nuclear factor 4-alpha (Homo sapiens) (UniProt P41235); assay: ATG_HNF4a_TRANS: Attagene TRANS-FACTORIAL HepG2 Assay for human Hepatocyte Nuclear Factor 4 alpha (HNF4a) (AID 2282982); settings: HepG2 HNF4a transactivation reporter, mRNA readout
Summary of the method: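 Cells used were human HepG2, transiently carrying GAL4-UAS reporter units read out against exogenous NR-GAL4 chimeras. Reporter transcript levels after 24 h dosing were quantified by fluorescent RT-PCR and capillary electrophoresis.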

[10] = ATG_M_32_TRANS: Attagene TRANS-FACTORIAL HepG2 Assay for M32 Transcription Factor (Internal Marker) (AID 2282984); settings: HepG2 Attagene TRANS M32 internal marker reporter
Summary of the method: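 Human hepatoma HepG2, transient MRTU transfection, 24 h treatment. RNA → RT-PCR → fluorescent primer extension → HpaI digest (2 h, 37 C) → CE. Positive-direction fit vs DMSO.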

[11] = biological target: Nuclear receptor subfamily 4 group A member 2 (Homo sapiens) (UniProt P43354); assay: ATG_NURR1_TRANS: Attagene TRANS-FACTORIAL HepG2 Assay for human Nuclear Receptor Related Protein 1 (NURR1) (AID 2282985); settings: HepG2 Attagene TRANS reporter, mRNA readout
Summary of the method: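 After 24 h chemical dosing, total RNA from transiently transfected HepG2 cells was reverse-transcribed and reporter cDNA PCR-amplified, FAM-labelled and analysed by capillary electrophoresis. Activity fitted in positive direction, DMSO as negative control.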

[12] = biological target: Transcriptional activator Myb (Homo sapiens) (UniProt P10242); assay: ATG_Myb_CIS: Attagene CIS-FACTORIAL HepG2 Assay for human Myeloblastosis (Myb) Proto-Oncogene Transcription Factor (AID 2282986; active means hit-call score of the fitted dose curve at least 0.9, where 1 is the maximum; inactive means score below 0.9); settings: HepG2 Attagene CIS-FACTORIAL Myb reporter transcription; actives raise or lower the signal
Summary of the method: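 After 24 h of compound dosing, total RNA from transfected HepG2 cells is reverse-transcribed and the reporter sequences amplified, labeled and separated by capillary electrophoresis. Values come from bidirectional fitting against DMSO.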

[13] = biological target: Nuclear respiratory factor 1 (Homo sapiens) (UniProt Q16656); assay: ATG_NRF1_CIS: Attagene CIS-FACTORIAL HepG2 Assay for human Nuclear Respiratory Factor 1 (NRF1) Orphan Gene (AID 2282987; active means hit-call score of the fitted dose curve at least 0.9, where 1 is the maximum; inactive means score below 0.9); settings: HepG2 NRF1 cis-element reporter, Attagene multiplex; actives raise or lower the signal
Summary of the method: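 Measured: fluorescent reporter-specific RT-PCR products from transfected HepG2 cells, separated by capillary electrophoresis. Exposure lasted 24 h. Analysis used bidirectional curve fitting with DMSO as negative control.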

[14] = biological target: Steroid hormone receptor ERR1 (Homo sapiens) (UniProt P11474); assay: ATG_ERRa_TRANS: Attagene TRANS-FACTORIAL HepG2 Assay for human Estrogen-Related Receptor alpha (ERRa) (AID 2282971); settings: HepG2 Attagene TRANS reporter, ERRa transactivation
Summary of the method: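 HepG2 cells transiently transfected with GAL4-UAS reporter units and chimeric NR-Gal4 constructs; after 24 hour compound incubation, reporter mRNA quantified by RT-PCR, fluorescent labelling and capillary electrophoresis, gain of signal versus DMSO.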

[15] = biological target: X-box-binding protein 1 (Homo sapiens) (UniProt P17861); assay: ATG_Xbp1_CIS: Attagene CIS-FACTORIAL HepG2 Assay for human X-box Binding Protein 1 (XBP1) (AID 2282972; active means hit-call score of the fitted dose curve at least 0.9, where 1 is the maximum; inactive means score below 0.9); settings: HepG2 XBP1 cis-element reporter, Attagene multiplex; actives raise or lower the signal
Summary of the method: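 HepG2, transient MRTU transfection (cis-promoter driven), 24 h compound exposure. Total RNA → oligo(dT) RT → PCR → 6-FAM labeling → HpaI cut → CE. Bidirectional fit vs DMSO.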

[16] = biological target: Estrogen-related receptor gamma (Homo sapiens) (UniProt P62508); assay: ATG_ERRg_TRANS: Attagene TRANS-FACTORIAL HepG2 Assay for human Estrogen-Related Receptor gamma (ERRg) (AID 2282977); settings: HepG2 Attagene TRANS reporter, ERRg transactivation;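 further: hits increase reporter signal over DMSO so potencies reflect activators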
Summary of the method: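 Transfect HepG2 with multiple GAL4-UAS reporter transcription units; dose chemicals 24 h; isolate RNA, reverse-transcribe with oligo(dT), PCR-amplify, label with 6-FAM, digest with HpaI; size fragments by capillary electrophoresis. DMSO serves as negative control.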

[17] = biological target: Bile acid receptor (Homo sapiens) (UniProt Q96RI1); assay: ATG_FXR_TRANS: Attagene TRANS-FACTORIAL HepG2 Assay for Farnesoid X Receptor (FXR) (AID 2282979); settings: HepG2 Attagene TRANS FXR-GAL4 reporter transcription;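 further: hits raise reporter mRNA above DMSO so AC50 marks FXR activation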
Summary of the method: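 HepG2 cells were transiently transfected with GAL4-UAS reporters driven by chimeric NR-Gal4 proteins and dosed for 24 h. Reporter mRNA was quantified by RT-PCR, fluorescent labelling, HpaI digestion and capillary electrophoresis, with gain of signal scored versus DMSO.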

[18] = biological target: Oxysterols receptor LXR-beta (Homo sapiens) (UniProt P55055); assay: ATG_LXRb_TRANS: Attagene TRANS-FACTORIAL HepG2 Assay for human Liver X Receptor beta (LXRb) (AID 2282981); settings: HepG2 Attagene TRANS GAL4-LXRb reporter, mRNA
Summary of the method: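 In this TRANS format, exogenous chimeric NR-Gal4 protein activity, not endogenous factors, drives reporter expression in transfected human HepG2 cells. Exposure lasted 24 h; reporter mRNA was read by fluorescent capillary electrophoresis.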

[19] = biological target: Estrogen receptor (Homo sapiens) (UniProt P03372); assay: ATG_ERa_TRANS: Attagene TRANS-FACTORIAL HepG2 Assay for human Estrogen Receptor alpha (ERa) (AID 2282970); settings: HepG2 Attagene TRANS ERa GAL4 reporter, mRNA
Summary of the method: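 HepG2 cells transiently transfected with multiplexed GAL4-UAS reporter units read out chimeric NR-Gal4 activity. After 24 h compound exposure, reporter mRNA was quantified by RT-PCR, 6-FAM labeling, HpaI digestion and capillary electrophoresis, relative to DMSO.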

[20] = ATG_M_06_TRANS: Attagene TRANS-FACTORIAL HepG2 Assay for M06 Transcription Factor (Internal Marker) (AID 2282983); settings: HepG2 Attagene TRANS M06 internal marker reporter
Summary of the method: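 HepG2 cells transiently transfected with GAL4-UAS multiple reporter units, dosed 24 h. Reporter RNA reverse-transcribed, PCR-amplified, 6-FAM-labeled, HpaI-digested and quantified by capillary electrophoresis; this internal-marker signal fitted upward relative to DMSO.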

Measured: AC50

Estrogen receptor (Homo sapiens), sequence (P03372 whole entry, looked up, the tested form may be a part): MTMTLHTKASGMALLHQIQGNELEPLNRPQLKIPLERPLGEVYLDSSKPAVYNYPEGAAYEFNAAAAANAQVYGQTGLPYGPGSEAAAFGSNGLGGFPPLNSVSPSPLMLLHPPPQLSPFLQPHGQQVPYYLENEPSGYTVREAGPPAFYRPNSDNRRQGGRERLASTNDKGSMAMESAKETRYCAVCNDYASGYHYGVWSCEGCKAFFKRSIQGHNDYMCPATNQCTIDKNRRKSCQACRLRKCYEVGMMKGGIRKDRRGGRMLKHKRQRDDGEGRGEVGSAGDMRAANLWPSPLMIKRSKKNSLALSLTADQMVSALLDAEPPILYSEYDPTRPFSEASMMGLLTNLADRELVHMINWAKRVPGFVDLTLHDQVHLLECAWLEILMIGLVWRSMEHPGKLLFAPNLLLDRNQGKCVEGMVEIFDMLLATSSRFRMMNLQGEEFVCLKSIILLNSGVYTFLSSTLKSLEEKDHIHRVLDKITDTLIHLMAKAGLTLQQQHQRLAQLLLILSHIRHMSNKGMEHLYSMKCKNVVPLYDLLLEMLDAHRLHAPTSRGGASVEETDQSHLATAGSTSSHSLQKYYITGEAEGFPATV
Nuclear respiratory factor 1 (Homo sapiens), sequence (Q16656 whole entry, looked up): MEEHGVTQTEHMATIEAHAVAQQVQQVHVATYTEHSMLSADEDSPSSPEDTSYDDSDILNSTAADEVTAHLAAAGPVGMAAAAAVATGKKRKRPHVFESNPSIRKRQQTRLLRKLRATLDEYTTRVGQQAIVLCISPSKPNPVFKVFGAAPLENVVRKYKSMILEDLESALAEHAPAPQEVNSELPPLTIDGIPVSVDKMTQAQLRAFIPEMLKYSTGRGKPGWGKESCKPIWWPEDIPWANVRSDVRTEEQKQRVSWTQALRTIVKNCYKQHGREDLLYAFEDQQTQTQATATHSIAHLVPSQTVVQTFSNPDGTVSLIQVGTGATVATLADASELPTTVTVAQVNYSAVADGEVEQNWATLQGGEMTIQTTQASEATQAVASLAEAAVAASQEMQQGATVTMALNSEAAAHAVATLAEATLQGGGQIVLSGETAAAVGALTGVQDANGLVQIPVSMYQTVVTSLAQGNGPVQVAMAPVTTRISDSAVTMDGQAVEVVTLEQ
X-box-binding protein 1 (Homo sapiens), sequence (P17861 whole entry, looked up): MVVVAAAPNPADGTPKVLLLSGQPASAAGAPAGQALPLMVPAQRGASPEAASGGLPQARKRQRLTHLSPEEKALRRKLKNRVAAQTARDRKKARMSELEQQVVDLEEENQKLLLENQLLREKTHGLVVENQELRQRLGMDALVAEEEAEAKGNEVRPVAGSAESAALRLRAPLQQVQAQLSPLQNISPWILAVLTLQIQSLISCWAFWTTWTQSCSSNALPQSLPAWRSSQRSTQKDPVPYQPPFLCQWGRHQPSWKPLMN
Hepatocyte nuclear factor 4-alpha (Homo sapiens), sequence (P41235 whole entry, looked up, the tested form may be a part): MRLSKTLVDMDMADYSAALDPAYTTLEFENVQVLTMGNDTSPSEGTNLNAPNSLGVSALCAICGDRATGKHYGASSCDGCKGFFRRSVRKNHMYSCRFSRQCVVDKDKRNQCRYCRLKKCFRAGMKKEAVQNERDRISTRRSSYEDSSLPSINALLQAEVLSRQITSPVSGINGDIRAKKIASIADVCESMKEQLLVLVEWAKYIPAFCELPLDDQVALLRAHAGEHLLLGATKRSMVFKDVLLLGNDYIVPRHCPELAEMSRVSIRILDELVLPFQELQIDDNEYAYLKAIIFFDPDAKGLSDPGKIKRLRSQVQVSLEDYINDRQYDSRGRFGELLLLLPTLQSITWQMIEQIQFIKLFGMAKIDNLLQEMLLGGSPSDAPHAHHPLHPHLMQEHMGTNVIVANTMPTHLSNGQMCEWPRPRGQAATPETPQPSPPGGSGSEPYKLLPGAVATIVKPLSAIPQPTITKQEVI
Glucocorticoid receptor (Homo sapiens), sequence (P04150 whole entry, looked up): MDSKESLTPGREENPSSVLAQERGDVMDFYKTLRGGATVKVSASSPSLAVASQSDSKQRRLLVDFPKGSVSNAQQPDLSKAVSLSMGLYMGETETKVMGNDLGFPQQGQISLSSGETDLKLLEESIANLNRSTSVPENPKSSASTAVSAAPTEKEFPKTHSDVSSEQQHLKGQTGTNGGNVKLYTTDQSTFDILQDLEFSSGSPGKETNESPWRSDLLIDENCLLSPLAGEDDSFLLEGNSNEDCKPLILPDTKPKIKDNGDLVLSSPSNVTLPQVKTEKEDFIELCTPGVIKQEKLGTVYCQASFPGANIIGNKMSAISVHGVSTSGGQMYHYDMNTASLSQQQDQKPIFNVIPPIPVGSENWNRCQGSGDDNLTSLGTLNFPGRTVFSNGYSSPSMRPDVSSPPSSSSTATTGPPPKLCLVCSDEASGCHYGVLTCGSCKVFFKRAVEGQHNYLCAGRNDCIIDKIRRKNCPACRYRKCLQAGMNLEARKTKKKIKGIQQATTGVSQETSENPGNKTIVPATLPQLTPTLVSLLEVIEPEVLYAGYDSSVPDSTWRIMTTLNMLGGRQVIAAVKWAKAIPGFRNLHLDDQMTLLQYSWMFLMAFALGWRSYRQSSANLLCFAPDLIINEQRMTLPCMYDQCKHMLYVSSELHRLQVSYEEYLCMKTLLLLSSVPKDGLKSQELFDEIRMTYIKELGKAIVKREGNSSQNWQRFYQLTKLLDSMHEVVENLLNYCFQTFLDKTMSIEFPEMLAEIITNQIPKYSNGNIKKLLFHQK
Steroid hormone receptor ERR1 (Homo sapiens), sequence (P11474 whole entry, looked up, the tested form may be a part): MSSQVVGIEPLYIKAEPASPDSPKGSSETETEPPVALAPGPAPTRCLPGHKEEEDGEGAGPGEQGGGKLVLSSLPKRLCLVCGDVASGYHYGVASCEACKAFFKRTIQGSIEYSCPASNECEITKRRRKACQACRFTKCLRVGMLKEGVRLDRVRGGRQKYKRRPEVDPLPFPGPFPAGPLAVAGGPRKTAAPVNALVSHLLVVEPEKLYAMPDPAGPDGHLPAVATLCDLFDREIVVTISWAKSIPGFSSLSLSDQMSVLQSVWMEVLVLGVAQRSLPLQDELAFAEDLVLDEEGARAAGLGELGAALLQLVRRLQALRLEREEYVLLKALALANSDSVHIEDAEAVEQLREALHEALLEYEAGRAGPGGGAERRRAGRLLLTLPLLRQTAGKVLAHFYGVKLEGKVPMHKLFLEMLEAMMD
Nuclear receptor subfamily 4 group A member 2 (Homo sapiens), sequence (P43354 whole entry, looked up): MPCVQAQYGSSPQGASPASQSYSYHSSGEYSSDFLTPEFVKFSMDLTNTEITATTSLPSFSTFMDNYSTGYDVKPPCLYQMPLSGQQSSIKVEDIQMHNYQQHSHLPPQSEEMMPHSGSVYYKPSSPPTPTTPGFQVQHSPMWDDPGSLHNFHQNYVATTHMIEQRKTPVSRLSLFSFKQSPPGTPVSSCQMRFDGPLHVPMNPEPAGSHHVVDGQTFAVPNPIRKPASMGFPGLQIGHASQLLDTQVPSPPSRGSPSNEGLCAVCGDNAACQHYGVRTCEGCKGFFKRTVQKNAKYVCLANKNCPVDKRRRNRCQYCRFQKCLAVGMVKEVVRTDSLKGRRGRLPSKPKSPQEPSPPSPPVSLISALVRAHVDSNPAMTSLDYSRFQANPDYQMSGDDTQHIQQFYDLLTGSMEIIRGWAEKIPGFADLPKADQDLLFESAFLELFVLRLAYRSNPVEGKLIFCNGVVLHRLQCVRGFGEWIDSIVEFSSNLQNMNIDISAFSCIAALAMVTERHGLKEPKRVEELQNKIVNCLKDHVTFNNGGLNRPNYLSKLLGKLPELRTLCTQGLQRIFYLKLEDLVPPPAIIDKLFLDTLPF
Estrogen-related receptor gamma (Homo sapiens), sequence (P62508 whole entry, looked up, the tested form may be a part): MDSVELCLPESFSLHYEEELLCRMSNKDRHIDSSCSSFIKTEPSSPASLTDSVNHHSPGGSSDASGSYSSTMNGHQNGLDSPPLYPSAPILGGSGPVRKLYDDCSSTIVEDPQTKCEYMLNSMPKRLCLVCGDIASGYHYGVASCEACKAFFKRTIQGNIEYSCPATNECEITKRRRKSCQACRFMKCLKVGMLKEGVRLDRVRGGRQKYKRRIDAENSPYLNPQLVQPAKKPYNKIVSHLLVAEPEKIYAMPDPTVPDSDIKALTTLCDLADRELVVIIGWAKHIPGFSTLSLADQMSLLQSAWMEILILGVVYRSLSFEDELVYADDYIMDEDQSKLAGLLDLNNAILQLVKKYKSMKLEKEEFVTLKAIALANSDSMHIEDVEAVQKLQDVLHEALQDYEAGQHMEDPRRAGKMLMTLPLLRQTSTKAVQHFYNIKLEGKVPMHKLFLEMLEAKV
Transcriptional activator Myb (Homo sapiens), sequence (P10242 whole entry, looked up): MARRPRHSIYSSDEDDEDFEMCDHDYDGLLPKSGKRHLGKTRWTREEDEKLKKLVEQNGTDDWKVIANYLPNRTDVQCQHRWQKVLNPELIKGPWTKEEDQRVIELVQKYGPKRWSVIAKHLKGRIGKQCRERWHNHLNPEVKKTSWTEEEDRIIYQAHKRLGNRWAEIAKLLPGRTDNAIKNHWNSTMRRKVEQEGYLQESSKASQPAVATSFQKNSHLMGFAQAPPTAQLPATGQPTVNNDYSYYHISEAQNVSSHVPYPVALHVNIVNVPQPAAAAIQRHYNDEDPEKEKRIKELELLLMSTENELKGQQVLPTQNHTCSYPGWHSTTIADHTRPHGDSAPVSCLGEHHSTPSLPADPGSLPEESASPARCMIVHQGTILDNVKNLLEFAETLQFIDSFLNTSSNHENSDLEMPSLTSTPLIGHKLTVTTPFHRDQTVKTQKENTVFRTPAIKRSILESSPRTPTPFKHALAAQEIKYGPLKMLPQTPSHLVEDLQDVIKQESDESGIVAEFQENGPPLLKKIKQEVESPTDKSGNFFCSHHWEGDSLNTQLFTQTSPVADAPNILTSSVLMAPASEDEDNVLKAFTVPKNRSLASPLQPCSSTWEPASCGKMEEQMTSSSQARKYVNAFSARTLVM

CCOCCOCCOCC
not listed: [14] | [15] | [16] | [17] | [18] | [19] | [20]
inactive: all other assays above

Cc1cc(S(=O)(=O)O)ccc1N=Nc1c(O)ccc2ccccc12
active: [2] 4.96 µM
not listed: [4] | [7] | [10] | [19] | [20]
inactive: all other assays above

O=[N+]([O-])c1cccc(Cl)c1
inactive: [1] | [2] | [3] | [19] | [20] | [12] | [13]

O=c1[nH]c(=O)c2cn[nH]c2[nH]1
not listed: [4] | [8] | [10] | [11] | [17] | [19] | [20]
inactive: all other assays above

COCCc1ccc(OCC(O)CNC(C)C)cc1 (stereo not drawn)
inactive: [1] | [2] | [3] | [14] | [15] | [5] | [7] | [10] | [12] | [13]

CC(C)(C)CC(C)(C)c1ccc(OCCOCC[N+](C)(C)Cc2ccccc2)cc1
not listed: [4] | [8] | [14] | [18] | [20]
inactive: all other assays above

CN1C(=O)c2ccccc2C1=O
not listed: [4] | [5] | [8] | [10] | [17] | [18] | [19]
inactive: all other assays above

CC(C)CCCCCCc1ccc(OCCOCCO)cc1
inactive: [1] | [2] | [3] | [19] | [15] | [6] | [16] | [20] | [12] | [13]

CC(C)NCC(O)COc1ccc(CC(N)=O)cc1 (stereo not drawn)
not listed: [4] | [7] | [8] | [11] | [14] | [15] | [16] | [17]
inactive: all other assays above
